Experimental data taken from PubChem BioAssay (EPA / NIEHS).
Records with an inconclusive call do not appear. The source made the active and inactive calls. The calls were made as follows, unless noted: active = hit-call score of the fitted dose curve at least 0.9, where 1 is the maximum; inactive = score below 0.9.

What was measured:
[1] = read-out: Interleukin-1 alpha (IL1a), IL1A (gene 3552); assay: BSK_LPS_IL1a: BioMAP Diversity Plus: LPS Assay for Interleukin-1 alpha (IL1a) Biomarker Activity (AID 2283080); conditions: primary human HUVEC with PBMC; actives raise or lower the signal
Outline: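 Human umbilical vein endothelial cells co-cultured with peripheral blood mononuclear cells were LPS-stimulated and exposed to test chemicals for 24 h. IL-1 alpha was quantified by ELISA, with bidirectional curve fitting against DMSO as the negative control and baseline.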

[2] = read-out: Monocyte Chemoattractant Protein-1 (MCP1), CCL2 (gene 6347); assay: BSK_LPS_MCP1: BioMAP Diversity Plus: LPS Assay for Monocyte Chemoattractant Protein-1 (MCP1) Biomarker Activity (AID 2283081); conditions: primary human HUVEC with PBMC; actives raise or lower the signal
Outline: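 HUVEC plus PBMC co-culture (human primary cells, LPS system) exposed to test chemical for 24 h; MCP-1 measured by ELISA. Bidirectional curve fitting against DMSO baseline; parallel SRB total-protein staining flags overt cytotoxicity.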

[3] = BSK_LPS_PGE2: BioMAP Diversity Plus: LPS Assay for Prostaglandin E2 (PGE2) Biomarker Activity (AID 2283082); conditions: primary human HUVEC with PBMC; actives raise or lower the signal
Outline: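 HUVEC plus human PBMC co-culture stimulated with LPS; secreted PGE2 quantified by ELISA 24 h after chemical dosing. Activity fitted bidirectionally against DMSO baseline; parallel SRB staining (0.1% SRB after 10% TCA fixation, 560 nm) flags overt cytotoxicity.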

[4] = read-out: Macrophage colony-stimulating factor (MCSF), CSF1 (gene 1435); assay: BSK_LPS_MCSF: BioMAP Diversity Plus: LPS Assay for Macrophage colony-stimulating factor (MCSF) Biomarker Activity (AID 2283083); conditions: primary human HUVEC with PBMC; actives raise or lower the signal
Outline: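 Human umbilical vein endothelial cells co-cultured with peripheral blood mononuclear cells were exposed to compound for 24 h. M-CSF levels were measured by ELISA, and bidirectional curve fitting used DMSO as the negative control and baseline.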

[5] = read-out: Tissue Factor, F3 (gene 2152); assay: BSK_LPS_TissueFactor: BioMAP Diversity Plus: LPS Assay for Tissue Factor Biomarker Activity (AID 2283084); conditions: primary human HUVEC with PBMC; actives raise or lower the signal
Outline: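 Human umbilical vein endothelial cells co-cultured with peripheral blood mononuclear cells were dosed and stimulated with LPS. Cell-surface CD142 was quantified by ELISA at 24 h. Activity was fitted bidirectionally against DMSO baseline.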

[6] = read-out: Tumor necrosis factor (Homo sapiens) (UniProt P01375); assay: BSK_LPS_TNFa: BioMAP Diversity Plus: LPS Assay for Tumour Necrosis Factor alpha (TNFa) Biomarker Activity (AID 2283085); conditions: primary human HUVEC with PBMC; actives raise or lower the signal
Outline: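 Human umbilical vein endothelial cells co-cultured with PBMC and stimulated with LPS. TNFa was measured by ELISA 24 h after chemical dosing, fitted bidirectionally relative to DMSO.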

CD38, CD38 (gene 952) = assay: BSK_SAg_CD38: BioMAP Diversity Plus: SAg Assay for CD38 Biomarker Activity (AID 2283087); conditions: primary human HUVEC with PBMC; actives raise or lower the signal
Outline: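 Human HUVEC plus PBMC co-culture stimulated with superantigen; CD38 measured by ELISA 24 h after chemical dosing. Fluorescence read-out, bidirectional fit against DMSO; cytotoxicity tracked in parallel by SRB and Alamar Blue.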

CD40, CD40 (gene 958) = assay: BSK_SAg_CD40: BioMAP Diversity Plus: SAg Assay for CD40 Biomarker Activity (AID 2283088); conditions: primary human HUVEC with PBMC; actives raise or lower the signal
Outline: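 Human umbilical vein endothelial cells co-cultured with PBMC; CD40 levels measured by ELISA with fluorescence read-out 24 h after chemical dosing. Gain or loss of signal fitted bidirectionally against DMSO baseline.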

CD69, CD69 (gene 969) = assay: BSK_SAg_CD69: BioMAP Diversity Plus: SAg Assay for CD69 Biomarker Activity (AID 2283089); conditions: primary human HUVEC with PBMC; actives raise or lower the signal
Outline: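 HUVEC co-cultured with PBMC were dosed with chemical, and CD69 was measured by ELISA with fluorescence read-out 24 h later. Bidirectional curve fitting used DMSO as negative control and activity baseline.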

[7] = read-out: Monocyte Chemoattractant Protein-1 (MCP1), CCL2 (gene 6347); assay: BSK_SAg_MCP1: BioMAP Diversity Plus: SAg Assay for Monocyte Chemoattractant Protein-1 (MCP1) Biomarker Activity (AID 2283090); conditions: primary human HUVEC with PBMC; actives raise or lower the signal
Outline: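 MCP-1 levels in the endothelial–PBMC SAg co-culture were quantified by ELISA at 24 h post-dosing; both increases and decreases versus DMSO scored. Cytotoxicity monitored by SRB total protein in parallel cultures.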

[8] = read-out: E-selectin (Homo sapiens) (UniProt P16581); assay: BSK_SAg_Eselectin: BioMAP Diversity Plus: SAg Assay for Eselectin Biomarker Activity (AID 2283091); conditions: primary human HUVEC with PBMC; actives raise or lower the signal
Outline: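 HUVEC co-cultured with PBMC, compound dosed then read at 24 h; E-selectin measured by ELISA. Activity fitted bidirectionally against DMSO as negative control and baseline.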

[9] = read-out: Monokine induced gamma interferon (MIG), CXCL9 (gene 4283); assay: BSK_SAg_MIG: BioMAP Diversity Plus: SAg Assay for Monokine induced gamma interferon (MIG) Biomarker Activity (AID 2283092); conditions: primary human HUVEC with PBMC; actives raise or lower the signal
Outline: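 HUVEC plus human PBMC co-culture, chemicals dosed and MIG (CXCL9) quantified by ELISA at 24 h. Bidirectional curve fitting against DMSO as negative control and baseline, so both gain and loss of signal count as activity.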

[10] = BSK_SAg_PBMCCytotoxicity: PBMC Cytotoxicity Assessment in the BioMAP Diversity Plus: SAg Assay (AID 2283093); conditions: primary human HUVEC with PBMC;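 also: PBMC viability measured as Alamar Blue reduction fluorescence at 546/580 nm; fitted both ways against DMSO so a hit may be loss or gain of signal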
Outline: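 HUVEC/PBMC co-culture; PBMC exposed to chemical 1 h before SEB and TSST-1 activation (20 ng/mL each), incubated 90 h, then Alamar Blue 6 h, fluorescence 546/580 nm. Bidirectional fit versus DMSO baseline.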

[11] = read-out: Interleukin-8 (IL8), CXCL8 (gene 3576); assay: BSK_SAg_IL8: BioMAP Diversity Plus: SAg Assay for Interleukin-8 (IL8) Biomarker Activity (AID 2283094); conditions: primary human HUVEC with PBMC; actives raise or lower the signal
Outline: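 Human umbilical vein endothelial cells co-cultured with PBMC, stimulated with superantigen; IL-8 measured by ELISA 24 h after chemical dosing. Bidirectional fitting versus DMSO; SRB staining in parallel cultures tracks cytotoxicity.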

[12] = BSK_SAg_Proliferation: Cell Proliferation Assessment in the BioMAP Diversity Plus: SAg Assay (AID 2283095); conditions: primary human HUVEC with PBMC
Outline: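 Human umbilical vein endothelial cells co-cultured with PBMC; sulforhodamine B total-protein staining (0.1% SRB after 10% TCA fixation, absorbance 560 nm) at 96 h in sub-confluent culture. Fitted bidirectionally against DMSO.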

[13] = BSK_SAg_SRB: Viability Assessment in the BioMAP Diversity Plus: SAg Assay (AID 2283096); conditions: primary human HUVEC with PBMC;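 also: cells read one day after compound addition; hits may be either gain or loss of signal compared with DMSO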
Outline: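 Human umbilical vein endothelial cells co-cultured with PBMC, read 24 h after compound dosing. Total protein measured by sulforhodamine B staining (0.1% SRB after 10% TCA fixation, absorbance 560 nm); bidirectional fit versus DMSO baseline.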

[14] = read-out: Vascular cell adhesion molecule 1 (VCAM1), VCAM1 (gene 7412); assay: BSK_LPS_VCAM1: BioMAP Diversity Plus: LPS Assay for Vascular cell adhesion molecule 1 (VCAM1) Biomarker Activity (AID 2283086); conditions: primary human HUVEC with PBMC; actives raise or lower the signal
Outline: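 Human umbilical vein endothelial cells co-cultured with PBMC and stimulated with LPS; VCAM-1 measured by ELISA 24 h after dosing. Bidirectional curve fitting against DMSO baseline; cytotoxicity tracked in parallel by SRB total-protein staining.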

[15] = target: human CYP19A1, CYP19A1 (gene 1588) (UniProt P11511); assay: NVS_ADME_hCYP19A1: NovaScreen (NVS) CYP450-related Enzyme Activity (ADME) Assay for human CYP19A1 (AID 2283098; active = hit-call score of the fitted dose curve at least 0.9, where 1 is the maximum)
Outline: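 Recombinant enzyme in a cell-free format, read 0.5 h after dosing by fluorescence from a fluorogenic substrate. Loss of signal was fitted against acetonitrile as baseline. Primary screen in duplicate at 10 uM, actives then tested in concentration series.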

[16] = target: human CYP2A6, CYP2A6 (gene 1548) (UniProt P11509); assay: NVS_ADME_hCYP2A6: NovaScreen (NVS) CYP450-related Enzyme Activity (ADME) Assay for human CYP2A6 (AID 2283099; active = hit-call score of the fitted dose curve at least 0.9, where 1 is the maximum)
Outline: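 Cell-free fluorescence readout of recombinant human CYP2A6 expressed in insect cells, read 0.5 h after dosing; loss of signal versus acetonitrile negative control. Primary screen in duplicate at 10 uM; actives re-run in concentration-response up to 20 uM.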

Measured: AC50

Chain of human CYP19A1, CYP19A1 (gene 1588) (P11511 whole entry, looked up): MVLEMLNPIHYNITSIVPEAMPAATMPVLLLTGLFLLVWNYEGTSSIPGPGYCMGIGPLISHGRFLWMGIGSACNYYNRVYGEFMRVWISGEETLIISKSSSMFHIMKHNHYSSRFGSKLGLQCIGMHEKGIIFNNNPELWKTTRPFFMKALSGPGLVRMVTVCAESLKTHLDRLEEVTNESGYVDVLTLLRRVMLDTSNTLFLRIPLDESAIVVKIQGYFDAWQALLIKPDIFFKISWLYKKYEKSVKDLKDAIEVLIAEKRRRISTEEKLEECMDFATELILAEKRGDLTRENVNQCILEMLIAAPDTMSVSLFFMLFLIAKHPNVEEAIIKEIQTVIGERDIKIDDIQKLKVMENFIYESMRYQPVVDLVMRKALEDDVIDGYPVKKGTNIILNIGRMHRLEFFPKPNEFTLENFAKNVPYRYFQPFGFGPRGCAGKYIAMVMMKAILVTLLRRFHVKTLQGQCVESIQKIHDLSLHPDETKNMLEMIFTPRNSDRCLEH
Chain of E-selectin (Homo sapiens) (P16581 whole entry, looked up): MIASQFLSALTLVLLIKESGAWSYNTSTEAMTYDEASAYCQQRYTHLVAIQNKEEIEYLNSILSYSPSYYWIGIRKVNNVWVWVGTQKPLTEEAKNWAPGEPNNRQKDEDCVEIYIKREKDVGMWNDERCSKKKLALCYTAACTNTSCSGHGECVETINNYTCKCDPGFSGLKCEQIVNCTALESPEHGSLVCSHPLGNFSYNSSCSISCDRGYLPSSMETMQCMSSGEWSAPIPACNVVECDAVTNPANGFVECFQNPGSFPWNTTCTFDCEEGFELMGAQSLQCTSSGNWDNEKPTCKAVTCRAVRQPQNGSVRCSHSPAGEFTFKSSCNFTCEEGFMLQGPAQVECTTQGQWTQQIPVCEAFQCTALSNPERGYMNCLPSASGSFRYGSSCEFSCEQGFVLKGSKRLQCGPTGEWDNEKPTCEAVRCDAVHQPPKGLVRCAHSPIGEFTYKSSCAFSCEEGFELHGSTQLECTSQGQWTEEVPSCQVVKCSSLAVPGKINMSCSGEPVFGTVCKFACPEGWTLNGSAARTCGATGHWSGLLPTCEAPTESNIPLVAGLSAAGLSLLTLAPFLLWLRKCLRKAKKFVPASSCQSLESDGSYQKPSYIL
Chain of Tumor necrosis factor (Homo sapiens) (P01375 whole entry, looked up): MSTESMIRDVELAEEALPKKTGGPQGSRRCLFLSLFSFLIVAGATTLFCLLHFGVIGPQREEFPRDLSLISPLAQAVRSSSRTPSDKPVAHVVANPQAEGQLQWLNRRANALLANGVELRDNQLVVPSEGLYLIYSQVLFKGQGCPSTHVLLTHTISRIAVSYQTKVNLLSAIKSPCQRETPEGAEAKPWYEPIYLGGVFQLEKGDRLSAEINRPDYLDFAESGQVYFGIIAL
Chain of human CYP2A6, CYP2A6 (gene 1548) (P11509 whole entry, looked up): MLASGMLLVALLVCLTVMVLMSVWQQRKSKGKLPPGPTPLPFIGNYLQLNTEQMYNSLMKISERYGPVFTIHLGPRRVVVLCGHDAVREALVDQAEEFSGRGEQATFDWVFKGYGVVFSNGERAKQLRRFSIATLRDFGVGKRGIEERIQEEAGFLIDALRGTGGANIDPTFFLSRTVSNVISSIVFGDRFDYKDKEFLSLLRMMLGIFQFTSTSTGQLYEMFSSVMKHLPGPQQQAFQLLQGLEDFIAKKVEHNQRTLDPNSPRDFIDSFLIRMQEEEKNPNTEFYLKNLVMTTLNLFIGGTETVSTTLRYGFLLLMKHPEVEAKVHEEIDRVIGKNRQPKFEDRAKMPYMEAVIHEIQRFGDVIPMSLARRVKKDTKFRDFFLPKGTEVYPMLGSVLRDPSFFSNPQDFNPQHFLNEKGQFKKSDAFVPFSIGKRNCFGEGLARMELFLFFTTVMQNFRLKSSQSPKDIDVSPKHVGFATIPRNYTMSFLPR

CCOP(=S)(OCC)SCCSCC
inactive: [1] | [2] | [3] | [4] | [5] | [6] | CD38, CD38 (gene 952) | CD40, CD40 (gene 958) | CD69, CD69 (gene 969) | [7] | [8] | [9] | [10] | [11] | [12] | [13]

CCOP(=O)(NC(C)C)Oc1ccc(SC)c(C)c1 (stereo not drawn)
inactive: [1] | [2] | [3] | [4] | [5] | [6] | CD38, CD38 (gene 952) | CD69, CD69 (gene 969) | [7] | [8] | [9] | [10] | [11] | [12] | [13]

CCc1cccc(C)c1N(C(=O)CCl)C(C)COC (stereo not drawn)
active: [6] 13.1 µM | [14] 14.2 µM
inactive: [1] | [2] | [3] | [4] | [5] | CD38, CD38 (gene 952) | CD40, CD40 (gene 958) | [7] | [8] | [9] | [10] | [11] | [12] | [13] | [15]

CCC(=NOC/C=C/Cl)C1=C(O)CC(C2CCOCC2)CC1=O (stereo not drawn)
inactive: [1] | [2] | [3] | [4] | [5] | [6] | [14] | CD38, CD38 (gene 952) | CD69, CD69 (gene 969) | [7] | [8] | [9] | [10] | [11] | [12] | [13]

CCOP(=S)(OCC)Oc1cc(C)nc(C(C)C)n1
active: [6] 20 µM
inactive: [1] | [2] | [3] | [4] | [5] | CD38, CD38 (gene 952) | CD40, CD40 (gene 958) | CD69, CD69 (gene 969) | [7] | [8] | [9] | [10] | [11] | [12] | [13] | [15]

S=C1NCCN1
active: [16] 3.94 µM
inactive: [1] | [2] | [3] | [4] | [5] | [6] | CD38, CD38 (gene 952) | CD69, CD69 (gene 969) | [7] | [8] | [9] | [10] | [11] | [12] | [13] | [15]
